According to PubChem BioAssay (NCI):
This is part of a sample that, as a whole, favours compounds with a hit. Of some 83,000 tested, about 20% had one in any assay.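 Single-dose data. Exposure time 48 hours. Values below 10 considered active.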 Activity calls are given as the source filed them.

The compounds below were run on MALME-3M melanoma (assay: NCI-60 one-dose screen, 48 h (100 = growth as untreated, 0 = no growth, -100 = all killed)). Conditions: 10 µM unless noted.
With `CCC(CC)N1C(=O)/C(=c2\sc3n(c2=O)NC2C(N=3)N(CC)C(=O)N2CC)c2ccccc21` (stereo not drawn) the growth was 65.2% (inactive). For `CN1CCN(c2ccc(/C=N/Nc3nc4ccccc4c(=O)n3-c3ccccc3)cc2)CC1`, the growth was 102% (inactive). With `CC1=NC2=NC(=O)/C(=C3/N=C(C)C=C(c4ccccc4)N3N)NN2C(c2ccccc2)=C1` the growth was 44.3% (inactive). For `Nc1ncc(-c2ccc3ncnc(N4CCc5cc(F)c(F)cc54)c3c2)cn1`, the growth was 17.4% (inactive). For `COc1ccc(Oc2ccc(/C=N/NC(=O)CSc3nc4ccccc4c(=O)n3-c3ccc(Cl)cc3)cc2)cc1`, the growth was 63.9% (inactive). In the case of `COc1ccc2c(c1)Oc1nc(N)c(C#N)c(N)c1C2Sc1ccc(C)cc1` (stereo not drawn), the growth is reported as -57% (active). With `CC(=O)C1=C(C)NC(NN)=NC1c1cccc(Cl)c1` (stereo not drawn) the growth was 104% (inactive). For `O=C(NNc1nc2cc(F)ccc2n2c(CO)ccc12)c1cnccn1`, the growth was 10.5% (inactive). `NC(N)=Nc1ccc(Oc2cccc(NC(N)=Nc3ccc(Br)cc3)c2)cn1` was tested, and the growth was 69.8% (inactive). For `CCOC(=O)C1=NNC(c2ccc(Cl)cc2)C1C(=O)N1C(=S)NC(=O)C1CC(C)C` (stereo not drawn), the growth was 104% (inactive). `CC/C(=C/c1c(O)cccc1OC)c1ccc2c(OC)cccc2[o+]1` was tested, and the growth was 105% (inactive). For `Cn1ccnc1C(=O)/C=C/c1ccc(CNC(=O)c2ccc(Cl)cc2)cc1`, the growth was 73.5% (inactive). In the case of `COc1c(N2CC3CCCNC3C2)c(F)cc2c(=O)c(C(=O)N/N=C/c3ccc(F)cc3)cn(C3CC3)c12` (stereo not drawn), the growth is reported as 86.3% (inactive). For `CN(C)CCNC(=O)c1ccc(-c2nc3ccc4[nH]ncc4c3c3c2CCC3)cc1`, the growth was -0.0162% (active). With `C=C(C=O)[C@@H]1CC[C@]2(COC(C)=O)CC[C@]3(C)C(CC[C@@H]4[C@@]5(C)CC[C@H](OC(C)=O)C(C)(C)[C@@H]5CC[C@]43C)[C@@H]12` (stereo partly drawn) the growth was -64.7% (active). With `COc1c(N2CC3CCCNC3C2)c(F)cc2c(=O)c(C(=O)N/N=C/c3c[nH]c4ccccc34)cn(C3CC3)c12` (stereo not drawn) the growth was 118% (inactive). With `COc1cc(C2N=C(NNc3ccccc3)NC(C)=C2C(C)=O)ccc1O` (stereo not drawn) the growth was 106% (inactive). `CCCCCc1ccc(S(=O)(=O)Nc2cccc(-c3csc(NC(=O)CNCCN(C)C)n3)c2)cc1` was tested, and the growth was 74% (inactive). `CCCCCc1ccc(S(=O)(=O)Nc2cccc(-c3csc(NC(=O)CCCCCN4CCN(CCO)CC4)n3)c2)cc1` was tested, and the growth was 29.8% (inactive). With `CS(=O)(=O)Nc1cc(-c2ccc3ncc(C#N)c(NCc4ccccc4O)c3c2)cnc1Cl` the growth was -37.2% (active). With `CC(=O)N1C(=S)NC(=O)C1CC(C)C` (stereo not drawn) the growth was 102% (inactive). `COc1cc(/C=C2\C(=O)Nc3ccccc32)ccc1OCc1ccc(Cl)cc1` was tested, and the growth was 95.5% (inactive). In the case of `COc1cc2oc(-c3cccc(NC(=O)c4cc(N)ccc4Cl)c3)cc(=O)c2c(OC)c1OC`, the growth is reported as 100% (inactive). For `COc1ccc(Cn2cc3c(c2-c2cc(OC)c(OC)c(OC)c2)CCc2c(CN4CCCC4)noc2-3)cc1`, the growth was 19% (inactive). In the case of `CCCCCc1ccc(S(=O)(=O)Nc2cccc(-c3csc(NCCN4CCN(C)CC4)n3)c2)cc1`, the growth is reported as -36.7% (active). `CCC1=Cc2cc(OC)ccc2OC12C=Cc1cc(OC)ccc1O2` (stereo not drawn) was tested, and the growth was 58.4% (inactive). `CCCCCc1ccc(S(=O)(=O)Nc2cccc(-c3csc(NC(=O)CCCCCN4CCN(C)CC4)n3)c2)cc1` was tested, and the growth was -67.4% (active). `N#Cc1cnc2ccc(-c3cnc4[nH]ncc4c3)cc2c1N1CCc2cc(F)c(Cl)cc21` was tested, and the growth was 0.688% (active). With `CC(C)C[C@@H]1N[C@@]2(C(=O)Nc3ccccc32)[C@@H](c2ccc(F)cc2)[C@@H]1C(=O)c1ccc(O)cc1` the growth was 84.3% (inactive). `O=C(NNc1nc2cc(F)cc(F)c2n2cccc12)c1cnccn1` was tested, and the growth was 23.1% (inactive). In the case of `O=C(NNc1nc2cc(F)c(F)cc2n2cccc12)c1cnccn1`, the growth is reported as 49.7% (inactive). With `O=C(CNc1nc(-c2cccc([N+](=O)[O-])c2)cs1)Nc1cccc([N+](=O)[O-])c1` the growth was -70.8% (active). `CC(Nc1c(C#N)cnc2ccc(-c3cnc(N)nc3)cc12)c1ccccc1` (stereo not drawn) was tested, and the growth was 0.078% (active). In the case of `C=CCn1c(SCC(=O)Nc2ccc(C(=O)/C=C/c3ccc(Cl)cc3)cc2)nnc1-c1c[nH]c2ccccc12`, the growth is reported as 83% (inactive). For `CCCCCc1ccc(S(=O)(=O)Nc2cccc(-c3csc(NC(=O)CN4CCN(C)CC4)n3)c2)cc1`, the growth was 45.7% (inactive). In the case of `O=C(NCc1ncc[nH]1)c1ccc(-c2nc3ccc4[nH]ncc4c3c3c2CCCC3)cc1`, the growth is reported as -14.7% (active). For `Cc1c(Cl)cccc1S(=O)(=O)Nc1ccc2c(c1)C(=O)N(C1CCC(=O)NC1=O)C2=O` (stereo not drawn), the growth was 55% (inactive). For `COC(=O)C1(C)CCC[C@]2(C)[C@H]3C[C@H]4C(C(C)C)=C[C@]3(CC[C@@H]12)[C@H]1[C@@H]4[C@@H](OC(=O)c2ccco2)CC[C@@H]1OC(=O)c1ccco1` (stereo partly drawn), the growth was 108% (inactive).
